These results are taken from ChEMBL document CHEMBL4513216, “Probing the Open Global Health Chemical Diversity Library for Multistage-Active Starting Points for Next-Generation Antimalarials” (ACS Infect Dis, 2020).

In all, about 69,000 compounds went through this assay and about 8,600 (12%) showed an effect of 50% or more. This excerpt belongs to a sample that is enriched for strong results.

The test system of this assay is Plasmodium berghei. As to the kind of experiment: Screen against P. berghei liver stage (PbLuc), transformed with Luciferase, at 10uM. The following applies: tested at 10 uM. The format is functional, HepG2.
`COc1ccc(OC)c(CNC(=O)N2CCC(n3cncn3)CC2)c1`: the INHIBITION was 21%.

Turning to `c1cc(CN2CCCn3cnc(COCC4CC4)c3C2)co1`, the INHIBITION is recorded as 35.7%. On to `c1ccc2nc(N3CCCC(Cn4cncn4)C3)cnc2c1` (stereo not drawn), for which the INHIBITION was -2.55%. The figure for `CCc1csc(CNCC(=O)Nc2ccc(Cl)c(C)c2)n1` is 49%; for `CN(CCc1ccncc1)Cc1nccn1Cc1ccccc1` it is 11.6%.

Consider `COc1cc(N2CCC3(CC(=O)N(Cc4csc(C)n4)C3)C2)ncn1` (stereo not drawn), for which the INHIBITION is recorded as 58.4%. Consider `CSc1nnc(CC2CCN(C(=O)COc3cccnc3)CC2)n1C`, for which the INHIBITION is 73%. Under `CCc1cc(N2CCC3(CCCNC3=O)C2)nc(N2CCOCC2)n1` (stereo not drawn) stands 70.3%; under `CC(=O)N1CCCC(c2ccc(Br)cn2)C1` (stereo not drawn), 29.2%; under `Cc1nc(N2CCN(C)CC2)ncc1C(=O)N1CC[C@](C)(O)[C@H](C)C1`, -10.2%.

In the case of `COCCN1CCC(CNC(=O)C2(c3cccc(C)c3)CC2)C1` (stereo not drawn), the INHIBITION is listed as 11.4%. In the case of `COc1ccc(C(O)CN2CC(n3cc(C)cn3)C2)cc1` (stereo not drawn), the INHIBITION stood at 57.2%. Regarding `CC(C)c1ccc(C(O)CN2CCN(Cc3nccn3C)CC2)cc1` (stereo not drawn), the INHIBITION is listed as -65.3%.

Take `O=C(Nc1ccc(CC(=O)N2CCCC2)cc1)NC1CC1`: the INHIBITION is 36.2%. Under `Cc1nc(CN2CCN(C(=O)c3ccnc(N(C)C)c3)CC2)cs1` stands 43.2%; under `O=C(c1ccc(Cl)cc1)N1CCC(N2CCCOC2=O)CC1`, 48.2%; under `O=C(CN1CC(c2ccccc2)CC1=O)NCc1cc2n(n1)CCNC2` (stereo not drawn), 17.3%. The figure for `COc1cccc(C(=O)N2CCOCC2CN(C)C)c1OC` (stereo not drawn) is 7.44%; for `CN1CC2(CCN(c3ncnc4c3CCNC4)CC2)OC1=O` it is 49.5%; for `Cc1ccc(N2CCC(C(O)Cc3ccccc3)CC2)nn1` (stereo not drawn) it is -2.97%.

With `CC(=O)N1CCC(CCc2ccnc(Nc3ccccn3)c2)CC1`, the INHIBITION is 40.65%.

For `CCn1cnnc1CN(C)Cc1nc(-c2cc(OC)ccc2F)oc1C`, the INHIBITION is recorded as 50.4%. As to `Cn1ncc2c(N3CCC3)nc(-c3ccncc3)nc21`, the INHIBITION is listed as -3.83%.

Regarding `Cc1cccc(C(=O)N2CCC(c3n[nH]c(C4CC4)n3)CC2)c1`, the INHIBITION came to 44.1%.

As for `Cc1cnn(CC2CCCN2C(=O)c2nccnc2N)c1` (stereo not drawn), the INHIBITION worked out at 43.2%. The figure for `Cc1cc(C(=O)O)c2c(Br)cccc2n1` is 8.7%; for `CCCC(O)CN1CC(C)(C)CN(C(=O)CCc2ccccc2)CC1=O` (stereo not drawn) it is 20%; for `Cc1cccc(N2CC3(CCN(Cc4nccn4C)C3)CC2=O)c1` (stereo not drawn) it is 52%. Turning to `CCN1CCN(C(=O)c2cc(C(F)(F)F)n[nH]2)[C@H]2CS(=O)(=O)C[C@H]21`, the INHIBITION is 33.7%. The figure for `Cn1ccn2ncc(C(=O)NCc3cccnc3N3CCCC(O)C3)c12` (stereo not drawn) is 28.8%; for `COc1cccc(CC(=O)N2CC[C@@H]3CN(C)S(=O)(=O)[C@@H]3CC2)c1` it is -1.28%.

For the molecule `COc1ccc(C(=O)N2CCCC3(CCCC(=O)N3C)C2)cc1` (stereo not drawn), the INHIBITION is on record as 24.8%. In the case of `c1cnnc(N2CCCC(NCc3nc(C4CC4)no3)C2)c1` (stereo not drawn), the INHIBITION is listed as 58.5%. Take `Cn1cnc2c1CCN(Cc1c(Cl)ccc3cccnc13)C2`: the INHIBITION amounted to -20.8%. As for `Cc1ccc(-c2nc(CN(Cc3cccs3)C3CCS(=O)(=O)C3)cs2)o1` (stereo not drawn), the INHIBITION is listed as 87.6%. Regarding `CCn1ccnc1CN1CCN(CCOc2ccccc2C#N)CC1`, the INHIBITION was found to be 14.1%.

Consider `O=c1cc(N2CCOCC2)cnn1CCc1ccc(F)cc1`, for which the INHIBITION turned out to be -0.529%. Under `O=C(CCC1CCN(C2Cc3ccccc3C2)CC1)NCC1CCCO1` (stereo not drawn) stands 25.8%; under `CC(=O)N1CCO[C@H]2[C@H](OCCCn3cccn3)CC[C@@H]21`, 19.4%. As to `CNc1nc(C(=O)N2C[C@@H]3CC[C@H]2CN(C2CCOCC2)C3)cs1`, the INHIBITION is given as 12.8%.

Take `COCC(C)(O)CNC(=O)c1cc(-c2ccc(F)cc2)nn1C` (stereo not drawn): the INHIBITION is -89.3%. Under `Cc1cccc(C(=O)N2CCn3c(CN4CCN(C)CC4)cnc3C2)n1` stands 68.4%; under `O=C(c1cccc(Cl)c1)N1CCCC2(CCCNC2)C1` (stereo not drawn), 0.164%; under `CN(C)S(=O)(=O)NCC1(c2ccccc2Br)CC1`, 46.6%. The figure for `COc1cccc(CC2(C(=O)O)CCN(c3nccs3)CC2)c1` is 22.3%. The figure for `CCNc1cc2c(nn1)CCN(C(=O)c1cc(C)no1)C2` is 40%.

With `Cn1ncc(C(=O)O)c1C(=O)Nc1nc2ccccc2s1`, the INHIBITION was found to be 45.4%. The figure for `Cc1cc(=O)c2cc(F)ccc2n1CC(=O)O` is 71.3%; for `Cc1cnn(CC2CCN(CC(O)c3ccccc3)CC2)c1` (stereo not drawn) it is 33%. On to `CCc1cccc(OCC(=O)NC(C)c2nnc3n2CCC3)c1` (stereo not drawn), for which the INHIBITION is given as -27.8%.

For `CC(=O)N1CCC(NC(=O)N2CCN(c3cnccn3)CC2)CC1`, the INHIBITION stood at 48.2%.

In the case of `COc1ccc(OC)c2c(C)cc(N(C)CCO)nc12`, the INHIBITION is reported as 0.897%. Under `CCn1nc(C)c2nnn(CC(=O)Nc3cccc(C)c3)c(=O)c21` stands 42.4%. The figure for `COc1cccc(-c2ncc(CN3CC[C@H](CO)[C@@H](O)C3)s2)c1` is 15.7%; for `CCOCC1CC2(CCN(C(=O)c3cscn3)CC2)CO1` (stereo not drawn) it is 9.63%. In the case of `CCN(CC)c1ccc(C2c3c(n[nH]c3C)N=C3COC(=O)C32)cc1` (stereo not drawn), the INHIBITION was 68.1%. The figure for `CCN(CC)C(=O)[C@@H]1C[C@@H](N)CN1c1nc(N2CCCC2)nc(C)c1C` is 33.4%; for `O=C(NC1CC1)[C@H]1CC[C@@H]2[C@@H](CCN2c2ncc(F)cn2)O1` it is 50.1%; for `CC(C)c1nccn1-c1cncc(C2CCCN2Cc2cccnc2)n1` (stereo not drawn) it is 27.6%. The figure for `CCOC(=O)NCCC(=O)NC(C)(C)c1ccc2c(c1)OCCO2` is -15.7%; for `O[C@@H]1CCN(CC2CCOC2)[C@H]1Cc1ccccc1` (stereo partly drawn) it is 46.7%; for `COCC1CN(Cc2csc(C)n2)Cc2nccn2C1` (stereo not drawn) it is 4.61%. Take `COCCN1CCc2c(c(COc3cccnc3)nn2C)C1`: the INHIBITION amounted to -4.08%. Under `Cc1ncsc1CN1C[C@@H]2COC[C@]2(C(=O)NC2CC(F)(F)C2)C1` stands 32.1%; under `O=C1NCC[C@]12CN(Cc1nccs1)C[C@H]2c1ccccc1`, 45.8%. Under `CCOc1ccccc1C(=O)Oc1cc(=O)n2cccc(C)c2n1` stands 4.35%; under `Cc1noc(C)c1CN1CCOCC12CCN(c1cnccn1)CC2`, 34.9%. For `COCCN1CC(O)CN(C(=O)c2cccc(C(F)(F)F)c2)CC1=O` (stereo not drawn), the INHIBITION was 13.1%. The figure for `CC(NC(=O)NC1CCN(Cc2ccccn2)CC1)c1ccco1` (stereo not drawn) is 36.8%; for `NC(=O)C(NCc1nn(-c2ccccc2)c2c1CCC2)c1ccccc1` (stereo not drawn) it is 8.15%; for `COc1ccccc1C1CNCCN1C(C)=O` (stereo not drawn) it is 9.98%. Under `COCCN1CC[C@]2(CN(C(=O)c3cccs3)C[C@H]2C)C1=O` stands 22.4%; under `CCOc1ncccc1C(=O)N(C)C1CCN(c2ccccn2)CC1`, 15.6%; under `CN1CCN(C2CCN(CCCOc3ccc(F)cc3)CC2)C1=O`, 47%. The figure for `COCc1nc(N2CC[C@H](N(C)C)C2)c2cnn(C)c2n1` is -15.8%; for `CC(C)C(NC(=O)C1CCCC1)c1cc(O)nc(-c2cccnc2)n1` (stereo not drawn) it is 28.925%; for `COc1nc2c(cc1C(=O)NC(C)Cc1cc(C)n[nH]1)CCC2` (stereo not drawn) it is -37.9%. Take `Cc1nn(-c2ncccn2)c2c1C(c1cnn(C)c1)SCC(=O)N2` (stereo not drawn): the INHIBITION turned out to be 61%. Under `N#Cc1cn(C2CC2)c(=O)n(CC(O)c2ccc(F)cc2)c1=O` (stereo not drawn) stands 35.85%.

As to `c1cc(CN2C[C@@H]3OCCN(CC4CCCO4)[C@@H]3C2)cs1` (stereo partly drawn), the INHIBITION was found to be 46.2%. The figure for `O=C(c1cnns1)N1CCN(Cc2ccc(F)cc2Cl)CC1` is -18.2%. The figure for `CCOCCN1CCN(c2ccc(CN(C)C)cn2)CC1` is 7.24%; for `Cc1ccc(CN2CCC3(C2)C(=O)N(CC(N)=O)c2ccccc23)s1` (stereo not drawn) it is 32.5%; for `Fc1ccc(CNCCn2cccn2)cc1F` it is 26.9%.

Regarding `Cn1ccc(C(=O)NCc2ccc(Cn3ccnc3)cc2)cc1=O`, the INHIBITION is -7.17%. As to `CC(C)n1nnnc1-c1ccc(NC(=O)CCC(F)(F)F)cc1F`, the INHIBITION is listed as 40.3%. Turning to `CCCc1nc(CNCC2CCCN2c2cccnn2)no1` (stereo not drawn), the INHIBITION is listed as 59%. For `O=C1CO[C@@H]2CN(S(=O)(=O)c3ccc(F)cc3)C[C@H]2N1`, the INHIBITION came to 82.2%.

As for `Cc1nc(C)n(C2CCCN(C(=O)c3ccccc3C)C2)n1` (stereo not drawn), the INHIBITION came to 31.1%. Regarding `c1ccc2c(OCCN3CCn4c(nnc4C4CC4)C3)cccc2c1`, the INHIBITION is listed as 21.5%.

`Cc1cccc(-n2nnnc2C2(NCc3ccco3)CCCCC2)c1`: the INHIBITION was 28.7%. The figure for `Cc1ccc(NCc2ccc(C#N)cc2)c(CN(C)C)c1` is 86.7%; for `Nc1nc2c(c(NCc3nc(-c4ccncc4)n[nH]3)n1)CCCC2` it is -97.2%; for `O=C(NCCN1CCOCC1)c1ccn(-c2ccccc2F)n1` it is -8.91%. The figure for `CC(NC(=O)Nc1ccc(N2CCCC2)nc1)c1nncn1C` (stereo not drawn) is 9.54%; for `O=C(c1ccc(O)nc1)N1Cc2ccccc2OC2(CCOCC2)C1` it is 25.6%; for `CCCN1CCc2[nH]cnc2C12CCN(C(=O)Cn1ccnc1C)CC2` it is 57%. Turning to `O[C@@H]1CCN(CC2CC2)[C@H]1Cc1ccccc1`, the INHIBITION is reported as -14.4%. For the molecule `COC(=O)C(C)(C)NC(=O)C1CC(=O)N(CC(C)C)C1` (stereo not drawn), the INHIBITION is listed as -22.1%. Under `CN(CC(=O)N1CCCCC1Cn1cccn1)C1CC1` (stereo not drawn) stands -79.3%; under `CCOc1cccc(C(=O)N2CCC3(CC2)[C@H](O)C[C@@H]3OC)c1`, -55.1%; under `COc1ccc(CC(=O)Nc2ccc3ncn(C(C)C)c(=O)c3c2)cc1`, 21.2%.

As for `CN1CCC(C)(CNC(=O)c2ccc(SCc3cccnc3)cc2)CC1`, the INHIBITION is recorded as 34%.
